NSD2 HMT inh: NSD2 (human) methyltransferase inhibition; NSD2 peptide methylation, AlphaScreen, 120 min; inhibition, % at 12.5 µM; hit rate 0.54% among 310,000; AID 743445; in the data active = inhibition above about 50%
PAX8 inh HTS: PAX8 transcriptional activity inhibition; RMG-I TPO-luciferase reporter, SteadyGlo, 24 h; inhibition, % at 12.6 µM; hit rate 1.2% among 360,000;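 active = mean replicate inhibition at least 60% with every replicate also reaching 60%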;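 also: luciferase light reporting Pax8 driven TPO promoter activity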
Glyco luc inh: N-linked glycosylation inhibition; D54 ERlucT glycosylation luciferase reporter, 24 h; percent of 100 nM tunicamycin response; AID 588692; hit rate 0.23% among 360,000; reporter increase, % at 12.5 µM;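 active = mean luciferase reporter signal, scaled so untreated is 0 and the glycosylation-blocking control 100, at or above a set limit in every replicate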;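 also: luciferase carries N-glycosylation sites so blocking glycosylation raises the light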
Shn3 inh set2: reduces Shn3 3'UTR luciferase signal in osteoblasts | Clone20 osteoblast Shn3 3'UTR firefly luciferase, 24 h | inhibition, % at 12.5 µM | hit rate 0.52% among 360,000 | AID 588674;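 active = mean inhibition of at least 75% with every replicate also reaching 75%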
LMP1 NFkB inh: reduces LMP1-driven NF-kappaB luciferase signal. LMP1-induced NF-kappaB luciferase reporter cells, luminescence. inhibition, % at 12.5 µM. hit rate 0.69% among 350,000. AID 504558; in the data active = inhibition above about 41%
Env fusion inh: blocks HIV Env-driven cell-cell fusion; inhibition, % at 12.3 µM; HeLa-JRFL Env/CEM21 cell fusion, luciferase; AID 651610; hit rate 1.1% among 360,000;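 active = mean replicate inhibition score of at least 50 and every replicate individually at or above 50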
Large screens that a line does not name were inactive; ! = a repeat was not active; [ ] = remark or other dose. This is a sample that favours compounds with a hit; in the whole collection about 2.8% have one here.

Cc1ccccc1NC(=O)Nc1ccc2c(c1)C(=O)N(C)[C@@H]1CC[C@@H](CC(=O)O)O[C@H]1CO2	none (no result: NSD2 HMT inh, Glyco luc inh, Shn3 inh set2, LMP1 NFkB inh)
COc1cccc(OCCCN2CCN(S(=O)(=O)c3ccc(NC(C)=O)cc3)CC2)c1	Env fusion inh 63 (no result: PAX8 inh HTS)
C[C@@H]1CN([C@H](C)CO)C(=O)c2cc(/C=C/c3ccccc3)cnc2O[C@H]1CN(C)S(C)(=O)=O	none (no result: NSD2 HMT inh, PAX8 inh HTS, Glyco luc inh, Shn3 inh set2, LMP1 NFkB inh)
CO[C@H]1CN(C)C(=O)c2cc(NC(=O)c3ccc(F)cc3)ccc2OC[C@@H](C)N(Cc2cocn2)C[C@@H]1C	none (no result: NSD2 HMT inh, PAX8 inh HTS, Glyco luc inh, Shn3 inh set2, LMP1 NFkB inh)
COc1ccc(NC(=O)N[C@H]2CC[C@@H](CCNC(=O)c3ccccc3F)O[C@H]2CO)cc1	none (no result: NSD2 HMT inh, Glyco luc inh, Shn3 inh set2, LMP1 NFkB inh)
C[C@@H]1CN([C@@H](C)CO)C(=O)c2cc(-c3cccc(C#N)c3)cnc2O[C@@H]1CN(C)C(=O)C1CC1	none (no result: NSD2 HMT inh, PAX8 inh HTS, Glyco luc inh, Shn3 inh set2, LMP1 NFkB inh)
NC(Cc1ccc(C(F)(F)F)cc1)c1csc(NC(=O)NCCc2ccccc2)n1 (stereo not drawn)	Env fusion inh 66 (no result: LMP1 NFkB inh)
CC[C@@]12C(=O)N(c3ccc(OC)cc3)C(=O)N1[C@H](c1ccc(Cl)cc1)[C@@H]1C(=O)N(C3CCCCC3)C(=O)[C@@H]12	Env fusion inh 87 (no result: NSD2 HMT inh)
C=CCOc1ccccc1C(=O)/C=C1/C(=O)Nc2ccccc21	Glyco luc inh 31.6
Cc1ccc(N2C(=O)N3[C@H](c4ccc(Cl)cc4)[C@@H]4C(=O)N(C5CCCCC5)C(=O)[C@@H]4[C@]3(Cc3ccccc3)C2=O)cc1	none (no result: NSD2 HMT inh)
COc1ccc(S(=O)(=O)Nc2ccc3c(c2)CC(=O)N([C@@H](C)CO)C[C@H](C)[C@@H](CN(C)Cc2ccc(C(F)(F)F)cc2)O3)cc1	PAX8 inh HTS 83.0 (no result: NSD2 HMT inh, Glyco luc inh, Shn3 inh set2, LMP1 NFkB inh)
CCN(C(=O)C(C)N1C(=O)/C(=C/c2ccco2)SC1=S)C1CCS(=O)(=O)C1 (stereo not drawn)	none (no result: LMP1 NFkB inh)
CNC[C@@H]1Oc2ccc(NC(=O)NC3CCCCC3)cc2C(=O)N([C@@H](C)CO)C[C@@H]1C	none (no result: NSD2 HMT inh, Glyco luc inh, Shn3 inh set2, LMP1 NFkB inh, Env fusion inh)
Cc1ccccc1-n1nnnc1Sc1nnnn1-c1ccccc1	LMP1 NFkB inh 55.4 (no result: PAX8 inh HTS, Env fusion inh)
COc1cccc(C(C)(O)c2nc(-c3ccc(S(C)(=O)=O)cc3)cs2)c1 (stereo not drawn)	Env fusion inh 64.0 (no result: LMP1 NFkB inh)
O=C(NCc1ccc2c(c1)OCO2)c1nc(S(=O)(=O)Cc2ccccc2)ncc1Cl	Shn3 inh set2 94, Env fusion inh inconclusive
CC1COCC(C)N1C1=C(Cl)C(=O)c2ccccc2C1=O (stereo not drawn)	NSD2 HMT inh 107, Glyco luc inh 34, Shn3 inh set2 96
Oc1ccc(Nc2nc3ccccc3nc2Nc2ccc(O)cc2)cc1	Glyco luc inh 50 (no result: PAX8 inh HTS, Env fusion inh)
CC(=O)OCCNc1cc(N2CCN(C)CC2)c2noc3c2c1C(=O)c1ccccc1-3	none (no result: NSD2 HMT inh)
C[C@@H]1CN([C@@H](C)CO)C(=O)c2cccc(NC(=O)C3CCCCC3)c2O[C@H]1CN(C)S(C)(=O)=O	none (no result: NSD2 HMT inh, Glyco luc inh, Shn3 inh set2, LMP1 NFkB inh)
COC(=O)C1=C(C)N(Cc2ccc(C(F)(F)F)cc2)C(=NCC2CC2)NC1c1cccc(Cl)c1 (stereo not drawn)	PAX8 inh HTS 68.3 (no result: NSD2 HMT inh, Glyco luc inh, Shn3 inh set2, LMP1 NFkB inh)
Cc1noc(C)c1CSc1nc2ccccc2c(=O)n1-c1ccc(Cl)cc1	Env fusion inh 62 (no result: PAX8 inh HTS)
O=C(CN1CCN(S(=O)(=O)c2ccc(F)cc2)CC1)c1ccc(O)c(O)c1	none (no result: NSD2 HMT inh)
CCC(C)n1ncn(-c2ccc(N3CCN(c4ccc(OCC5COC(Cn6cncn6)(c6ccc(Cl)cc6Cl)O5)cc4)CC3)cc2)c1=O (stereo not drawn)	LMP1 NFkB inh 91.1, Env fusion inh inconclusive (no result: NSD2 HMT inh)
COc1ccc(C(CNC(=O)C(CCSC)NC(=O)c2ccccc2Cl)N2CCOCC2)cc1 (stereo not drawn)	none
CCOC(=O)Oc1c(OC)cc(C(=O)O[C@@H]2C[C@@H]3CN4CCc5c([nH]c6cc(OC)ccc56)[C@H]4C[C@@H]3[C@H](C(=O)OC)[C@H]2OC)cc1OC	PAX8 inh HTS 75, Shn3 inh set2 93, LMP1 NFkB inh 46 (no result: NSD2 HMT inh)
C[C@@H]1CCCCO[C@H](CN(C)S(C)(=O)=O)[C@@H](C)CN([C@@H](C)CO)C(=O)c2cc(NC(=O)Nc3ccccc3)ccc2O1	none (no result: NSD2 HMT inh, Glyco luc inh, Shn3 inh set2, LMP1 NFkB inh)
C=C(C)Cn1c(N(CCO)Cc2ccccc2)nc2c1c(=O)[nH]c(=O)n2C	none (no result: NSD2 HMT inh)
C[C@@H]1CN([C@@H](C)CO)C(=O)c2cccc(N(C)C)c2O[C@@H]1CN(C)Cc1ccc(-c2ccccc2)cc1	none (no result: NSD2 HMT inh, Glyco luc inh, Shn3 inh set2, LMP1 NFkB inh)
O=C(Cc1cccs1)NC(c1ccccc1)c1ccccc1	none
Cc1noc(C)c1S(=O)(=O)Nc1ccc2c(c1)C(=O)N([C@@H](C)CO)C[C@@H](C)[C@@H](CN(C)S(=O)(=O)c1ccc(Cl)cc1)OCCCC[C@H](C)O2	none (no result: NSD2 HMT inh, Glyco luc inh, Shn3 inh set2, LMP1 NFkB inh)
CCN(CC)C(=O)c1oc2ccc(S(=O)(=O)N3CC(C)CC(C)C3)cc2c1C (stereo not drawn)	Shn3 inh set2 90.6
C[C@@H]1CN([C@@H](C)CO)C(=O)c2cc(C#CCc3ccccc3)cnc2O[C@@H]1CN(C)C(=O)Cc1cccnc1	none (no result: NSD2 HMT inh, PAX8 inh HTS, Glyco luc inh, Shn3 inh set2, LMP1 NFkB inh)
C[C@H]1CN([C@@H](C)CO)C(=O)c2cccc(NS(=O)(=O)c3ccc(F)cc3)c2O[C@H]1CN(C)C(=O)Nc1ccc2c(c1)OCO2	none (no result: NSD2 HMT inh, Glyco luc inh, Shn3 inh set2, LMP1 NFkB inh)
CCc1ccc(-c2cc(C(F)(F)F)n3nc(C(=O)Nc4cnn(Cc5ccc(C)cc5)c4)cc3n2)s1	Shn3 inh set2 91 (no result: PAX8 inh HTS, Env fusion inh)
Cc1nnc(SCC(=O)N2c3ccccc3C(C)(c3ccccc3)CC2(C)C)s1 (stereo not drawn)	Env fusion inh 62 (no result: PAX8 inh HTS)
CNC[C@@H]1Oc2cc(C#CC3(O)CCCC3)ccc2S(=O)(=O)N([C@H](C)CO)C[C@H]1C	none (no result: NSD2 HMT inh, Glyco luc inh, Shn3 inh set2, LMP1 NFkB inh, Env fusion inh)
CO[C@H]1CN(C)C(=O)c2cc(NS(=O)(=O)CC(F)(F)F)ccc2OC[C@@H](C)N(C(=O)c2ccc3c(c2)OCO3)C[C@H]1C	none (no result: NSD2 HMT inh, Glyco luc inh, Shn3 inh set2, LMP1 NFkB inh, Env fusion inh)
CSc1ccc2c(c1)C(N1CCN(C)CC1)Cc1ccccc1S2 (stereo not drawn)	LMP1 NFkB inh 89!

Assay outcomes as filed in PubChem.
